Source: PMC5540273 (PLoS ONE, 2017)

Tests used:
LZK = system: T1, LZK
T1 construct: gene MAP3K13

MEK1 = system: T2, MEK1
T2 construct: gene MAP2K1

MLCK = system: T3, MLCK
T3 construct: gene MYLK3
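Note: kd values determined as follow-up on hits from a single-replicate KINOMEscan panel screen.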

Fc1cccc(COc2ccc(Nc3ncnc4sc(-c5ccc[nH]5)cc34)cc2Cl)c1 [GW707818]
Kd (LZK): > 10 µM

O=C(NCCCN1CCCC1=O)c1cnc(NCc2cc(Cl)ccc2Cl)nc1NC1CCNCC1
Kd (MAK): > 10 µM

c1ccc(-c2ccc3c(-c4ccnc(Nc5ccc6c(c5)OCCO6)n4)cnn3n2)cc1 [GW818941]
Kd (MAK): > 10 µM
Kd (MET): > 10 µM

Cn1cc(-c2ccc3c(c2)CCN3C(=O)Cc2cccc(C(F)(F)F)c2)c2c(N)ncnc21 [GSK2606414]
Kd (MAPKAPK2): > 10 µM

CCn1c(-c2ccncc2)nc2cnccc21 [SB-735216]
Kd (MARK3): > 10 µM

CC(C)(C)OC(=O)NC1CCCN(c2cc(-c3ccc4c(N)n[nH]c4c3)nc(N)n2)C1 (stereo not shown) [GSK2286096]
Kd (MEK1): > 10 µM

C[C@H]1CC[C@@H](C(=O)Nc2ccccc2)CN1c1cc(-c2ccc3c(N)n[nH]c3c2)nc(N)n1 [GSK2283293]
Kd (MET): > 10 µM

CSc1ccc(NC2=C(c3ccccc3Cl)C(=O)NC2=O)cc1 [SB-342411]
Kd (MKNK1): > 10 µM

Nc1n[nH]c2nnc(-c3ccccc3)cc12 [SB-517389]
Kd (MLCK): > 10 µM
